Assay results reported in PubChem BioAssay (NCI).
The panel holds about 83,000 compounds, 20% with a hit somewhere; the sample as a whole holds those more often.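 Single-concentration screen, 48 h exposure, 96-well plates. Endpoint: percent growth. Below 10 = active.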 A number with no mark means an inactive call. Calls of active or inactive are those of the source.

How the values were obtained:
Assay in all cases: NCI-60 one-dose screen, 48 h (100 = growth as untreated, 0 = no growth, -100 = all killed)
Conditions in all cases: 10 µM unless noted
SR leukemia = system: SR leukemia
RPMI-8226 leukemia = system: RPMI-8226 leukemia
OVCAR-8 ovarian = system: OVCAR-8 ovarian
OVCAR-5 ovarian = system: OVCAR-5 ovarian
OVCAR-4 ovarian = system: OVCAR-4 ovarian
SK-OV-3 ovarian = system: SK-OV-3 ovarian
IGROV1 ovarian = system: IGROV1 ovarian
OVCAR-3 ovarian = system: OVCAR-3 ovarian
HS 578T breast = system: HS 578T breast
NCI/ADR-RES ovarian = system: NCI/ADR-RES ovarian

SMILES	growth (SR leukemia)	growth (RPMI-8226 leukemia)	growth (OVCAR-8 ovarian)	growth (OVCAR-5 ovarian)	growth (OVCAR-4 ovarian)	growth (SK-OV-3 ovarian)	growth (IGROV1 ovarian)	growth (OVCAR-3 ovarian)	growth (HS 578T breast)	growth (NCI/ADR-RES ovarian)
CNC1CCc2c(sc(NC(=O)c3ccc(C(C)(C)C)cc3)c2C(N)=O)C1 (stereo not given)	2.87% (active)	-5.86% (active)	74.6%	67%	81.4%	90.6%	65.8%	61.3%	57.3%	78.2%
COc1ccc(Cn2cc3c(c2-c2cc(OC)c(OC)c(OC)c2)CCc2c(CN4CCCC4)noc2-3)cc1	29%	21%	42.5%	27.9%	55.2%	41%	29.9%	-16% (active)	10.3%	9.19% (active)
CCOP(=O)(OCC)OC[C@]12CCC(C)(C)C=C1[C@H]1CC[C@@H]3[C@@]4(C)CC[C@H](OP(=O)(OCC)OCC)C(C)(C)[C@@H]4CC[C@@]3(C)[C@]1(C)CC2	-27.4% (active)	-43% (active)	-27.3% (active)	-26.8% (active)	-1.21% (active)	-2.62% (active)	-20% (active)	-85.5% (active)	-13.5% (active)	0.702% (active)
Cc1noc(C)c1CSc1nc2ccccc2n1-c1ccccc1	69.7%	95.8%	102%	89%	69.1%	116%	77%	114%	102%	97.3%
CCCCCc1ccc(S(=O)(=O)Nc2cccc(-c3csc(NC(=O)CCCCCN4CCN(CCO)CC4)n3)c2)cc1	-19.2% (active)	7.46% (active)	96.7%	91.6%	80.8%	96.8%	84.5%	75.6%	86.1%	99.6%
COc1cccc(O)c1/C=C(/C)c1ccc2c(OC)cccc2[o+]1	87.6%	109%	103%	106%	103%	106%	97%	116%	110%	100%
O=C(NNc1nc2cc(F)ccc2n2c(CN3CCC(O)C3)ccc12)c1cnccn1 (stereo not given)	6.32% (active)	27.4%	13.8%	41.4%	18.9%	8.37% (active)	18.2%	34.9%	75.9%	2.49% (active)
N#Cc1cnc2ccc(-c3cnc4[nH]ncc4c3)cc2c1N1CCc2cc(F)c(Cl)cc21	8.41% (active)	-1.79% (active)	19.2%	19.5%	15.3%	4.24% (active)	-31% (active)	-5.18% (active)	-42% (active)	8.51% (active)
Nc1cc(-c2c[nH]c3ccc(Br)cc23)nc2cc(-c3c[nH]c4ccc(Br)cc34)nn12	-1.79% (active)	15.9%	24.5%	7.96% (active)	40.8%	116%	22.2%	22.6%	54.4%	35.5%
Cc1ccc(C2=NN(C)C(=O)C3(CCCC3)C2)cc1	113%	111%	102%	102%	106%	110%	110%	110%	109%	102%
C=C(C)[C@@H]1CC[C@]2(COC)CC[C@]3(C)[C@H](CC[C@@H]4[C@@]5(C)CCCNC(C)(C)[C@@H]5CC[C@]43C)[C@@H]12	-54.9% (active)	-36.8% (active)	79.2%	75.5%	28.7%	102%	37.2%	80.9%	37.8%	51.3%
O=C(Nc1cccc(C(F)(F)F)c1)c1cc(-c2ccc(F)cc2F)ccc1O	24%	-10.3% (active)	11.5%	9.98% (active)	12.4%	-0.0407% (active)	10.4%	9.88% (active)	-5.22% (active)	4.03% (active)
Cc1ccc(-c2cc3nc(C(Cl)Cl)nc(-c4cccs4)n3n2)cc1	108%	51.9%	77.5%	72.4%	71%	86.4%	61.7%	20.3%	91%	58.3%
CCCCc1nc(/C=N/Nc2nc(Nc3ccccc3)nc(Nc3ccc(S(N)(=O)=O)cc3)n2)c(Cl)[nH]1	11.5%	96.7%	90%	102%	80.6%	114%	98.4%	46.2%	77.8%	108%
Cc1nc(-c2ccccc2O)ccc1C(=O)N=Nc1c(O)[nH]c2ccc(Br)cc12	101%	87.9%	97.9%	101%	102%	97.7%	89.7%	103%	91.6%	99.6%
COc1ccc(-c2nc3ccc(-c4nnc(SCC(=O)Nc5ccc(C(=O)/C=C/c6ccc(Cl)cc6)cc5)o4)cc3[nH]2)cc1	68.2%	79.9%	105%	99.4%	103%	112%	87.2%	113%	90.6%	107%
COc1ccc([C@H]2c3[nH]c4ccccc4c3C[C@H]3C(=O)N(C4CCN(Cc5c(Cl)cccc5Cl)CC4)CC(=O)N23)c(OC)c1	85%	89.9%	97.5%	96.7%	97.2%	117%	78.9%	103%	88.4%	90.5%
C#Cc1ccc(C(=O)NCc2ccc(/C=C/C(=O)c3nccn3C)cc2)cc1	4.33% (active)	6.86% (active)	26.9%	26.8%	39%	50.2%	13.1%	17.8%	22.6%	9.5% (active)
CCCCNNC(=O)c1ccc(-c2cccc(F)c2F)cc1	25.2%	5.02% (active)	20.8%	24.9%	41.5%	47.2%	31.3%	44.6%	41.2%	13.4%
NC(N)=Nc1ccc(Oc2ccc(Nc3ccc(Cl)c(C(F)(F)F)c3)cc2)cc1	-4.22% (active)	41.9%	55.1%	66.2%	52.3%	89.4%	-7.75% (active)	-21.8% (active)	56.1%	91.9%
O=S(=O)(NCCNc1nccc(-n2cnc3ccccc32)n1)c1ccc(Br)cc1	75.1%	79.7%	95.6%	94%	82.2%	99.9%	90.7%	103%	85.7%	97.6%
O=S(=O)(NCCCNc1nccc(-c2[nH]c(-c3ccccc3)nc2-c2ccc(Cl)c(O)c2)n1)c1ccc(Br)cc1	15.3%	22.1%	33.3%	72.2%	46.6%	68.4%	36.8%	24.1%	63.2%	42.6%
Cc1ccc(-n2cc(/C=C/C(=O)c3ccc(O)cc3)c(-c3ccc(S(C)(=O)=O)cc3)n2)cc1	55.1%	47.9%	87.5%	95.7%	98.7%	94.9%	47.7%	22.7%	96.2%	33.6%
NS(=O)(=O)c1ccc(-n2cc(CN3CCCCC3)nn2)cc1	93.7%	107%	105%	105%	105%	122%	104%	113%	100%	109%
Cc1ccc(-n2cc(/C=N/NC(=O)c3nc(N)n[nH]3)c(-c3ccc(S(C)(=O)=O)cc3)n2)cc1	79.3%	100%	100%	105%	101%	104%	98.4%	95.7%	108%	100%
CS(=O)(=O)c1ccc(-n2cc(/C=N/O)c(-c3ccccc3)n2)cc1	30.3%	70.9%	84.2%	98.6%	77.6%	109%	-26.2% (active)	94.4%	95.4%	84.4%
Cc1nn(-c2ccccc2)c2ncnc(N/N=C/c3cccc(O)c3)c12	30.8%	22.7%	59.2%	77.1%	30.2%	88.4%	54.9%	41.5%	56.9%	23.3%
